Columns and labels:
Assay in all cases: PBM binding z-score (relative to random genomic background probes); higher = stronger binding; sequences stand for … in GC…GCGATTGACAGCGTAGAATGAAGG
[1] = test system: RARb homodimer (NR concentration 270 nM)
In short: (§1)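 Regression normalization was applied to scanned fluorescence from custom Agilent 4×180K protein-binding microarrays. Before scanning, arrays were incubated 1 h with ligand-free nuclear receptor dimers, and binding was detected with antibodies against each partner (one per run). Binding z-scores use the random background probes as reference.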

[2] = test system: RARg:RXRa (NR concentration 270 nM, RXRa partner concentration 90 nM)
In short: as §1

[3] = test system: RARg homodimer (NR concentration 270 nM)
In short: as §1

[4] = test system: RXRa DBDmut IVT, anti-RXR (DBD mutation: RXRa K156A/R161A, NR concentration 90 nM)
In short: as §1

[5] = test system: RXRa homodimer (NR concentration 180 nM)
In short: as §1

[6] = test system: THRa:RXRa (NR concentration 90 nM, RXRa partner concentration 90 nM)
In short: as §1

[7] = test system: THRa homodimer (NR concentration 90 nM)
In short: as §1

[8] = test system: VDR homodimer (NR concentration 270 nM)
In short: as §1

| Sequence | PBM binding z-score [1] | PBM binding z-score [2] | PBM binding z-score [3] | PBM binding z-score [4] | PBM binding z-score [5] | PBM binding z-score [6] | PBM binding z-score [7] | PBM binding z-score [8] |
| --- | --- | --- | --- | --- | --- | --- | --- | --- |
| TCTATTAGTTGATTAGGGCAACCCAAACAGCGGA | 0.891 | 0.877 | 0.646 | 1.04 | 0.612 | 0.77 | 0.499 | 0.49 |
| ATCTCTAGGTAACAAGTTCCGTGAAAGAGAGGAC | 0.549 | 0.357 | 0.586 | -0.202 | 0.164 | 0.983 | 0.899 | 0.475 |
| TCTTGTAGATCAAGCAGGTTACGAAAGCCTGAGT | 0.377 | 0.206 | -0.118 | 0.652 | 0.618 | 0.537 | -0.421 | -0.206 |
| ACTCGGAGGACACAGGTCAGAGCTACGCCAGTGA | 2.78 | 2.68 | 3.12 | 0.823 | 2.09 | 2.57 | 0.77 | 0.0264 |
| ACTCGCAGGCCAAGTTTGGGTCACTCAAACAAAG | 2.5 | 2.65 | 1.73 | 0.0285 | 0.756 | 2.72 | 1.1 | 0.548 |
| ACAGACAGGTGAGTGAAGGTAACTGAGCTGGACG | 0.0356 | 0.592 | 0.479 | -0.622 | 0.511 | 1.75 | -0.353 | -0.218 |
| CGAACTAGGTCAGAACAGGGCAGTGAAGGATGAT | 2.52 | 2.65 | 3.35 | 0.463 | 1.28 | 2.69 | 0.148 | 0.0633 |
| TGGCAAAGTTCAAAGGTAACGTAAGTATCCACAC | 4.03 | 6.21 | 5.81 | 4.22 | 7.78 | 3.41 | -0.0262 | 4.04 |
| TCTGCTAGGTCAACGATGGTCACCTAATCTGCTA | 3.63 | 4.17 | 4.77 | 1.06 | 2.69 | 3.58 | 1.37 | 0.156 |
| CCGACTGTGGCAGAAAGGTTACCATACCATCCGG | 1.82 | 1.02 | 0.761 | -0.111 | 1.47 | 0.958 | -0.0743 | -0.259 |
| TCATATAGGTGATACAGGTGAAAGTCGGCATCTA | 1.08 | 0.874 | 0.742 | 1.16 | 1.34 | 0.983 | 0.0719 | 0.258 |
| CCTCGGAGGACAACAGGACGTCAGAGCTGCCAGA | 0.189 | 0.272 | 1.12 | 0.0264 | -0.244 | 0.648 | -0.377 | -0.354 |
| ATCTCTAGGTAAAGTGCAGTGAAAGATCGATAGA | 0.108 | 0.474 | 0.497 | 0.0332 | 0.222 | 0.316 | -0.174 | -0.0309 |
| CCGAGTAGGTTATGGGGCATTCTGGCAACGGTGA | 1.05 | 0.374 | 0.468 | 0.11 | 0.554 | 0.0308 | 0.157 | 0.195 |
| ATCTCCAGGTAAAGATAGTTCAGTGAATGCAAAT | 1.03 | 0.342 | 0.839 | 0.0268 | -0.000636 | 1.06 | 0.451 | 0.711 |
| TCATATAGATAAACAGGTGAAAGTCCGTAAGTTA | 0.615 | 0.467 | 0.388 | 1.94 | 1.33 | 0.561 | 0.191 | 0.676 |
| CGAACTAGGTCATTGACAGGACAGGGAATAGTAA | 2.89 | 4.58 | 4.36 | 2.18 | 2.59 | 2.99 | 1.01 | 1.02 |
| GCTCGGAGGACAAGGTCAGTGCTTTGTCCGTAGA | 3.23 | 2.82 | 3.65 | 0.477 | 1.29 | 2.77 | 1.49 | 0.406 |
| TGTCAAAGTTCAAAGGTAACTTAAGTATCCACAC | 3.71 | 6.26 | 6.11 | 4.5 | 7.54 | 3.6 | -0.309 | 4.03 |
| TCATATAGGTAAATGGTGAAAGTCGGTGTGGTAA | 0.19 | 0.0436 | -0.12 | 1.83 | 0.476 | 0.0433 | 0.202 | 0.415 |
| AGAACGAGGTTACCAAAGATCAGGGAAACGCTTG | 0.645 | 1.94 | 1.91 | 0.737 | 2.66 | 2.31 | 0.23 | 0.242 |
| ATCTCTAGGTAACCAAGTACAGTGAATGCCGAAC | 0.221 | 0.424 | 0.577 | 0.152 | 0.115 | 0.827 | 0.385 | 0.365 |
| CCTACTGGGCCACGAAAGGTCATTGACTCAGTGA | 4.8 | 4.9 | 4.53 | 0.581 | 4.92 | 3.77 | 0.711 | 2.15 |
| CCTACTGCGCCAAAGGTCATTGATTCCAATGCTC | 4.88 | 5.4 | 4.69 | 2.16 | 6.21 | 3.46 | 1.9 | 3.56 |
| TAGCCTAGGTCATTCAGGGGCCAGTGTAGAAAGC | 3.6 | 6.11 | 4.75 | 1.83 | 3.15 | 3.58 | 0.809 | 1.58 |
| CAAACTAGGTCACCGAGGTCAAAGTCCGTGCGTA | 5.47 | 6.99 | 7.18 | 3.46 | 7.09 | 4.93 | 4.37 | 7.68 |

| Sequence | PBM binding z-score [1] | PBM binding z-score [2] | PBM binding z-score [3] | PBM binding z-score [4] | PBM binding z-score [5] | PBM binding z-score [6] | PBM binding z-score [7] | PBM binding z-score [8] |
| --- | --- | --- | --- | --- | --- | --- | --- | --- |
| CCTACTGGGCCAAAGGTCATTGCTTCCAATGCTC | 4.58 | 5.56 | 4.3 | 1.36 | 5.91 | 3.37 | 0.719 | 2.42 |
| GTACCAAGGTGAATAGGTCGATGATGAGTAGGCG | 1.77 | 2.49 | 1.57 | -0.426 | 1.86 | 1.52 | 0.425 | 0.182 |
| CGTCCAAGGTCAAAGGTCAGTGATGAGATGACGG | 5.76 | 8.67 | 7.8 | 3.72 | 10.1 | 4.87 | 3.03 | 4.03 |
| TCTGCTAGGTCAACGATGGTCAGCTATTCTGCTA | 3.16 | 3.99 | 4.93 | 0.833 | 2.46 | 3.03 | 0.599 | -0.371 |
| CCGACAGGGGCAGAAAGGTTACCATACCATCCGG | 2.48 | 1.84 | 1.71 | -0.361 | 1.99 | 1.14 | -0.126 | 0.344 |
| CCTAGCAGGCCAATCTGGGTCACTGAAGGCTTGA | 2.38 | 1.15 | 1.38 | 0.114 | 0.872 | 3.79 | 0.399 | -0.314 |
| ATCTCTAGGTATCCAAGTTCAGTGAATGCCGAAC | 1.46 | 0.373 | 0.76 | 0.842 | 0.354 | 0.837 | 0.736 | 2.5 |
| TATACAGGGTCAGAGGCCAGAGTACGAATGTCGA | 3.01 | 4.21 | 4.27 | 1.39 | 4.32 | 2.74 | 0.817 | 2.2 |
| CCAGCTAGGTCAATGGTCAGCTAAAGCAGCTCGC | 2.83 | 3.55 | 4.15 | 1.51 | 2.04 | 2.1 | 0.209 | 0.021 |
| AGAAGGAGGGCACGCTGAGTTGATAGCAGAGTAG | 1.4 | 1.94 | 2.17 | 0.783 | 1.2 | 1.13 | -0.112 | 1.04 |
| TAGGCTAGGTCATGCGGGCCAGTATAGTGTCGGC | 3.1 | 3.73 | 4.44 | 0.47 | 3.14 | 2.77 | 0.748 | 0.519 |
| CGTCCAAGGTCATAGGAGGCCAGTGAAGACAGAT | 4.11 | 5.88 | 5.84 | 3.97 | 5.41 | 4.9 | 2.32 | 3.03 |
| AGAACGAGGGCAATGGGTTGATAGCACGGGTGGC | 1.6 | 1.47 | 1.68 | 1.84 | 1.09 | 1.12 | 0.645 | 4.19 |
| AGTCAAAGTTCAGGACGAGGTGACGTAAAGCACG | 3.64 | 5.69 | 5.15 | 3.18 | 3.53 | 3.93 | 1.83 | 2.66 |
| ACTAGATGGTCAGCTGAGGTCACACACAATTCGG | 4.52 | 4.38 | 4.75 | 1.45 | 4.78 | 5.09 | 5.1 | 3.61 |
| AGAATGAGGTTATACGTAGCTCAGGGAAGAAAGT | 0.301 | 1.29 | 0.944 | 1.7 | 1.86 | 1.81 | 0.226 | 0.643 |
| AGCCAAAGTTCATCTAGGTAACGTAAGATATGCT | 4.1 | 5.56 | 5.88 | 4.5 | 4.72 | 3.15 | 0.256 | 5.28 |
| CTCGAAAGGTAGGTTGAGGTGAGTATACGGATAA | 0.59 | 0.129 | 0.396 | -0.171 | 0.223 | 3.9 | 1.24 | 0.0952 |
| GCAGACAGGTGAAACGCTGGTAACTCAGGGTGGC | -0.219 | 0.167 | -0.138 | -0.318 | 0.612 | 0.209 | -0.645 | -0.838 |
| CCTGCTACGTCAATGGTCAGCTAAAGCAGCTCGC | 0.4 | -0.424 | -0.342 | 0.29 | -0.492 | -0.534 | -0.374 | -0.434 |
| CCTACTGGGCCACGAAAGGTCAGTGATTCAGTGA | 3.87 | 3.69 | 4.04 | -0.37 | 3.1 | 3.1 | 0.0818 | 0.0755 |
| CTCGAAAGGTCGTGCTCAGGTGTGTATACCAAAC | 2.72 | 4.45 | 3.62 | 2.5 | 4.71 | 3 | 0.4 | 0.893 |
| TCTAGCGGGCCAGAGGGTCACTCAAGAGGTACGG | 2.86 | 2.61 | 1.98 | 0.0957 | 2.37 | 1.51 | -0.522 | 0.587 |
| ATCTCTAGGTAAAGATAGTTGAGTGAATGCAAAT | -0.216 | 0.504 | 0.43 | 0.115 | 0.0675 | 0.495 | 0.0736 | 0.275 |
| ATCACTAGGTAAAGATAGTTCAGTGAATGCAAAT | 0.839 | 0.649 | 0.795 | -0.617 | 0.325 | 0.492 | 0.0795 | 0.49 |
| ACTAGTTGGTCAGCTGAGGTCACAAACAATTCGG | 4.02 | 3.8 | 3.86 | 0.835 | 3.71 | 5.04 | 4.45 | 3.58 |
